Among all 5,500 compounds or so, about 2,000 (36%) were called active. Another 18% or so got no clear call; they are omitted. Cut-off read from the data, not from the text of the source: active = normalized growth mostly below about 0.91 (no sharp cut-off); inconclusive = no clear call, values can overlap the other calls; inactive = mostly above about 0.92. Some of the results follow.
Test: chemical genetic growth profiling, strain panel (AID 1159580);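 note: tested at 20 µM; growth read once vehicle control cultures reached saturation at 30 °C; 1 = growth at the plate median or of vehicle wells; lower values mean less growth of the strain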
Conditions: S. cerevisiae deletion strains, growth OD
[1] = locus YDL101C, strain DUN1, hits give low values
[2] = locus YHR030C, strain SLT2, hits give low values
[3] = locus YHR079C, strain IRE1, hits give low values
[4] = locus YJL095W, strain BCK1, hits give low values
[5] = locus YJR066W, strain TOR1, hits give low values
[6] = locus YLR113W, strain HOG1, hits give low values
[7] = locus YNL183C, strain NPR1, hits give low values
[8] = locus YOR231W, strain MKK1, hits give low values
[9] = locus YPL256C, strain CLN2, hits give low values

Measured: normalized growth

O=C(NCCCCO)OCC1c2ccccc2-c2ccccc21
inactive: locus YAL013W, strain DEP1, hits give low values 1 | locus YBR229C, strain ROT2, hits give low values 0.997 | [1] 1 | locus YDR150W, strain NUM1, hits give low values 0.986 | locus YEL061C, strain CIN8, hits give low values 0.985 | locus YGR078C, strain PAC10, hits give low values 0.991 | locus YGR229C, strain SMI1, hits give low values 0.987 | [2] 0.867 | locus YHR087W, strain rtc3, hits give low values 0.987 | locus YJR043C, strain POL32, hits give low values 0.989 | locus YJR075W, strain HOC1, hits give low values 1.01 | locus YLR039C, strain RIC1, hits give low values 1.02 | locus YLR058C, strain SHM2 (second series), hits give low values 0.98 | locus YLR085C, strain ARP6, hits give low values 0.886 | locus YLR262C, strain YPT6, hits give low values 1.02 | locus YML094W, strain GIM5, hits give low values 0.955 | locus YMR219W, strain ESC1, hits give low values 0.995 | locus YMR263W, strain SAP30, hits give low values 0.959 | locus YMR307W, strain GAS1, hits give low values 0.812 | locus YNL153C, strain GIM3, hits give low values 0.983 | locus YNL298W, strain CLA4 (second series), hits give low values 0.929 | locus YNL322C, strain KRE1, hits give low values 1 | locus YNR030W, strain Alg12, hits give low values 0.963 | locus YPL055C, strain LGE1, hits give low values 0.953 | locus YPL241C, strain CIN2, hits give low values 0.937 | locus YPR135W, strain CTF4, hits give low values 0.959

O=C(Nc1ccccc1C(=O)O)OCC1c2ccccc2-c2ccccc21
inactive: locus YAR019C, strain CDC15, hits give low values 0.993 | locus YBL105C, strain PKC1, hits give low values 0.989 | locus YBR135W, strain CKS1, hits give low values 0.978 | locus YBR136W, strain MEC1, hits give low values 0.987 | locus YBR160W, strain CDC28, hits give low values 0.981 | locus YDL017W, strain CDC7, hits give low values 0.986 | locus YDL028C, strain MPS1, hits give low values 0.987 | [1] 0.988 | locus YDL108W, strain KIN28, hits give low values 0.984 | locus YDL132W, strain cdc53, hits give low values 0.985 | locus YDL214C, strain PRR2, hits give low values 0.884 | locus YDR052C, strain DBF4, hits give low values 0.983 | locus YDR054C, strain cdc34, hits give low values 0.99 | locus YDR226W, strain ADK1, hits give low values 0.982 | locus YDR477W, strain SNF1, hits give low values 0.859 | locus YER123W, strain YCK3, hits give low values 0.839 | locus YER133W, strain GLC7, hits give low values 0.901 | locus YFL009W, strain cdc4, hits give low values 0.986 | locus YFL029C, strain CAK1, hits give low values 0.992 | locus YFR003C, strain YPI1, hits give low values 0.985 | locus YFR019W, strain FAB1, hits give low values 0.803 | locus YFR028C, strain CDC14, hits give low values 0.979 | locus YGR040W, strain KSS1, hits give low values 0.857 | locus YGR052W, strain FMP48, hits give low values 0.701 | locus YGR092W, strain DBF2, hits give low values 0.683 | [3] 0.793 | locus YHR205W, strain SCH9, hits give low values 0.746 | locus YIL147C, strain SLN1, hits give low values 0.986 | [4] 0.665 | locus YJL128C, strain PBS2, hits give low values 0.927 | locus YJL157C, strain FAR1, hits give low values 0.893 | locus YJR016C, strain ILV3, hits give low values 0.99 | locus YJR066W, strain TOR1 (second series), hits give low values 0.826 | [5] 0.709 | locus YKL067W, strain YNK1, hits give low values 0.866 | locus YKL101W, strain HSL1, hits give low values 0.72 | locus YKL193C, strain SDS22, hits give low values 0.987 | locus YKL203C, strain TOR2, hits give low values 0.883 | locus YLR133W, strain CKI1, hits give low values 0.78 | locus YLR403W, strain SFP1, hits give low values 0.795 | locus YML070W, strain DAK1, hits give low values 0.842 | locus YMR001C, strain CDC5, hits give low values 0.986 | locus YMR205C, strain PFK2 (second series), hits give low values 0.853 | locus YMR277W, strain FCP1, hits give low values 0.989 | locus YNL006W, strain LST8, hits give low values 0.978 | locus YNL020C, strain ARK1, hits give low values 0.728 | locus YNL161W, strain CBK1, hits give low values 0.983 | [7] 0.742 | locus YNL207W, strain RIO2, hits give low values 0.992 | locus YNL222W, strain SSU72, hits give low values 0.985 | locus YNL307C, strain MCK1 (second series), hits give low values 0.703 | locus YOL078W, strain AVO1, hits give low values 0.977 | locus YOL136C, strain PFK27, hits give low values 0.805 | locus YOR119C, strain RIO1, hits give low values 0.927 | [8] 0.818 | locus YOR329C, strain SCD5, hits give low values 0.993 | locus YPL031C, strain PHO85, hits give low values 0.827 | locus YPL153C, strain RAD53, hits give low values 0.855 | locus YPL204W, strain HRR25, hits give low values 0.797 | locus YPL209C, strain IPL1, hits give low values 0.984 | locus YPR025C, strain CCL1, hits give low values 0.991 | locus YPR106W, strain ISR1, hits give low values 0.977 | locus YPR111W, strain DBF20, hits give low values 0.96 | strain NNK1, hits give low values 0.987 | strain TSCII, hits give low values 0.99
active: [2] 0.366 | locus YHR082C, strain KSP1, hits give low values 0.591 | locus YKL048C, strain ELM1, hits give low values 0.799 | [6] 0.8 | locus YOR061W, strain CKA2, hits give low values 0.553 | [9] 0.808

CC(C)C[C@@H](NC(=O)OCC1c2ccccc2-c2ccccc21)C(=O)O
inactive: locus YAL021C, strain ccr4, hits give low values 0.988 | locus YAL026C, strain drs2, hits give low values 0.982 | locus YAL030W, strain snc1, hits give low values 0.991 | locus YBL061C, strain skt5, hits give low values 1.01 | locus YBR009C, strain hhf1, hits give low values 1.01 | locus YBR023C, strain chs3, hits give low values 1 | locus YBR171W, strain sec66, hits give low values 1 | locus YBR231C, strain swc5, hits give low values 1.01 | locus YBR279W, strain paf1, hits give low values 0.998 | locus YCL011C, strain gbp2, hits give low values 0.993 | locus YCL016C, strain dcc1, hits give low values 0.983 | locus YCL061C, strain MRC1, hits give low values 1 | locus YCL069W, strain vba3, hits give low values 0.995 | locus YCR088W, strain abp1, hits give low values 0.992 | locus YDL005C, strain med2, hits give low values 0.986 | locus YDL040C, strain nat1, hits give low values 0.985 | locus YDR001C, strain nth1, hits give low values 0.977 | locus YDR069C, strain doa4, hits give low values 0.993 | locus YDR137W, strain rgp1, hits give low values 0.962 | locus YDR159W, strain sac3, hits give low values 1.04 | locus YDR195W, strain ref2 0.945 | locus YDR297W, strain sur2, hits give low values 1 | locus YDR334W, strain swr1, hits give low values 0.988 | locus YDR335W, strain msn5, hits give low values 0.991 | locus YDR392W, strain spt3, hits give low values 0.955 | locus YEL003W, strain gim4, hits give low values 0.999 | locus YEL037C, strain rad23, hits give low values 0.998 | locus YEL061C, strain CIN8 (second series), hits give low values 0.997 | locus YER015W, strain faa2, hits give low values 0.997 | locus YER016W, strain bim1, hits give low values 0.993 | locus YER111C, strain swi4, hits give low values 1 | locus YER155C, strain BEM2 (second series), hits give low values 1.02 | locus YFR010W, strain ubp6, hits give low values 0.991 | locus YGL167C, strain pmr1, hits give low values 0.999 | locus YGL173C, strain kem1, hits give low values 1 | locus YGL227W, strain vid30, hits give low values 0.996 | locus YGL240W, strain doc1, hits give low values 1.01 | locus YGL253W, strain hxk2, hits give low values 1 | locus YHR013C, strain ard1, hits give low values 0.998 | locus YHR027C, strain rpn1, hits give low values 0.984 | [2] 0.966 | [3] 0.976 | locus YHR142W, strain chs7, hits give low values 0.996 | locus YJL092W, strain hpr5, hits give low values 1 | locus YJL095W, strain BCK1 (second series), hits give low values 0.999 | [4] 0.98 | locus YJL115W, strain asf1, hits give low values 0.979 | locus YJL129C, strain trk1, hits give low values 1 | locus YJL154C, strain vps35, hits give low values 0.986 | locus YJL164C, strain tpk1, hits give low values 0.971 | locus YJL166W, strain qcr8, hits give low values 1 | locus YJL187C, strain SWE1, hits give low values 0.996 | [5] 0.89 | locus YKL160W, strain elf1, hits give low values 0.99 | locus YKR026C, strain gcn3, hits give low values 1 | locus YKR091W, strain srl3, hits give low values 0.981 | locus YLL001W, strain dnm1, hits give low values 0.974 | locus YLL026W, hits give low values 0.992 | locus YLL041C, strain sdh2, hits give low values 1 | locus YLR027C, strain aat2, hits give low values 1 | [6] 0.888 | locus YLR221C, strain rsa3, hits give low values 1.03 | locus YLR258W, strain gsy2, hits give low values 1 | locus YLR262C, strain YPT6 (second series), hits give low values 0.949 | locus YLR320W, strain mms22, hits give low values 1.02 | locus YLR342W, strain FKS1, hits give low values 0.99 | locus YLR357W, strain rsc2, hits give low values 0.97 | locus YLR370C, strain arc18, hits give low values 1.01 | locus YLR384C, strain iki3, hits give low values 0.991 | locus YML120C, strain ndi1, hits give low values 0.994 | locus YMR058W, strain fet3, hits give low values 0.991 | locus YMR125W, strain sto1, hits give low values 0.965 | locus YMR129W, hits give low values 0.998 | locus YMR205C, strain PFK2, hits give low values 0.973 | locus YMR231W, strain pep5, hits give low values 0.971 | locus YNL071W, strain lat1, hits give low values 0.995 | [7] 0.888 | locus YNL209W, strain ssb2, hits give low values 0.997 | locus YNL248C, strain rpa49, hits give low values 0.978 | locus YNL322C, strain KRE1 (second series), hits give low values 1 | locus YNR049C, strain mso1, hits give low values 0.998 | locus YOR001W, strain rrp6, hits give low values 1.01 | locus YOR070C, strain gyp1, hits give low values 0.991 | locus YOR080W, strain dia2, hits give low values 1.01 | locus YOR083W, strain WHI5, hits give low values 0.986 | locus YOR106W, strain vam3, hits give low values 0.963 | [8] 0.949 | locus YOR265W, strain rbl2, hits give low values 1 | locus YOR270C, strain vph1, hits give low values 0.954 | locus YOR290C, strain snf2, hits give low values 0.956 | locus YPL051W, strain arl3, hits give low values 1.01 | locus YPL078C, strain atp4, hits give low values 0.979 | locus YPL106C, strain sse1, hits give low values 1.02 | locus YPL240C, strain hsp82, hits give low values 1.01 | [9] 0.945
